In the supplement of paper PMC10723795:
± gives the standard deviation of the averaged measurements.

system: RPE1; assay: nucleolar normality score relative to DMSO (fraction of DMSO control); RPE1 is a non-cancer human cell line; higher = more normal nucleoli (less nucleolar stress)
Experimental: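 Selected screen hits were validated in hTERT lines (BJ5TA, CHON-002, RPE1) and cancer lines (DLD1, HCT116). Cells were immunostained for nucleolin and UBF and the nucleolar normality score was measured per field of view, with 4 fields per drug. Scores are normalized to each cell line's own DMSO control. Dose and time are not stated for this panel.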

SMILES	nucleolar normality score
CN1CC[C@H](c2c(O)cc(O)c3c(=O)cc(-c4ccccc4Cl)oc23)[C@H](O)C1 [Flavopiridol]	0.254 ± 0.019
CC(C)C[C@H](NC(=O)[C@H](CCc1ccccc1)NC(=O)CN1CCOCC1)C(=O)N[C@@H](Cc1ccccc1)C(=O)N[C@@H](CC(C)C)C(=O)[C@@]1(C)CO1 [Carfilzomib]	0.501 ± 0.086
CN(C)CCNC(=O)c1cccn2c(=O)c3cc4ccccc4cc3nc12	0.0724 ± 0.012
Cc1cnc(CNC(=O)c2c(=O)c3ccc(N4CCCN(C)CC4)nc3n3c2sc2ccccc23)cn1	0.277 ± 0.066
COc1cccc2c1C(=O)c1c(O)c3c(c(O)c1C2=O)C[C@@](O)(C(=O)CO)C[C@@H]3O[C@H]1C[C@H](N)[C@H](O)[C@H](C)O1 [Doxorubicin]	0.133 ± 0.011
CC(C)n1nc(-c2ccc3oc(N)nc3c2)c2c(N)ncnc21 [Sapanisertib]	0.405 ± 0.0078
CC(C)c1cc(C(=O)N2Cc3ccc(CN4CCN(C)CC4)cc3C2)c(O)cc1O [Onalespib]	0.289 ± 0.0093
CCc1cnn2c(NCc3ccc[n+]([O-])c3)cc(N3CCCC[C@H]3CCO)nc12 [Dinaciclib]	0.268 ± 0.01
COC[C@H](NC(=O)c1cnc(C)s1)C(=O)N[C@@H](COC)C(=O)N[C@@H](Cc1ccccc1)C(=O)[C@@]1(C)CO1 [Oprozomib]	0.55 ± 0.037
CC(C)c1c2cc(-c3ccnc(NC4CCC(NC5CCOCC5)CC4)n3)ccc2nn1C (configuration not stated)	0.462 ± 0.015
Cc1nc(-c2cn3c(n2)-c2ccc(-c4cnn(C(C)(C)C(N)=O)c4)cc2OCC3)n(C(C)C)n1 [Taselisib]	0.376 ± 0.0084
C=CCNC1=C2C[C@@H](C)C[C@H](OC)[C@H](O)[C@@H](C)/C=C(\C)[C@H](OC(N)=O)[C@@H](OC)/C=C\C=C(/C)C(=O)NC(=CC1=O)C2=O	0.296 ± 0.014
